This note sets out measurements from PubChem BioAssay (NCI).

Some test systems named below: MOLT-4 leukemia; SR leukemia; RPMI-8226 leukemia; OVCAR-8 ovarian; OVCAR-5 ovarian; OVCAR-4 ovarian; SK-OV-3 ovarian; IGROV1 ovarian; HS 578T breast; NCI/ADR-RES ovarian; T-47D breast; BT-549 breast; MDA-MB-435 melanoma; SW-620 colon; MCF7 breast; HCT-116 colon; HCC-2998 colon; KM12 colon; OVCAR-3 ovarian.
Assay in all cases: NCI-60 one-dose screen, 48 h (100 = growth as untreated, 0 = no growth, -100 = all killed)
Common to all, as to conditions: 10 µM unless noted

The panel holds about 83,000 compounds, 20% with a hit somewhere; the sample as a whole holds those more often.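 Treatment: one concentration, 48 hours, 96-well format. Scoring: percent growth, with anything below 10 considered active.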 Unmarked numbers belong to inactive results. Calls of active or inactive are those of the source.

As for `CC[C@H](C)[C@H](NC(=O)c1cccn1C)C(=O)N(C)[C@H](C[C@@H](OC(C)=O)c1nc(C(=O)N[C@@H](Cc2ccccc2)C[C@H](C)C(=O)OC)cs1)C(C)C`, the growth was 16.2% with MOLT-4 leukemia; 14.4% in the test with SR leukemia; 18.6% in the test on RPMI-8226 leukemia; 15.6% in the test with OVCAR-8 ovarian; 43.5% in the test on OVCAR-5 ovarian; 46.9% with OVCAR-4 ovarian. For the same compound, the growth with SK-OV-3 ovarian was 10.8%; with IGROV1 ovarian, 23%; in the test with HS 578T breast, 27%; in the test with NCI/ADR-RES ovarian, 7.66% (active); with T-47D breast it was 64%; with BT-549 breast it was -27% (active). In addition, the growth was -18.2% (active) with MDA-MB-435 melanoma; 26.2% in the test with SW-620 colon; 15% with MCF7 breast; -3.74% (active) with HCT-116 colon; 18.4% in the test with HCC-2998 colon; 10% with KM12 colon.
Regarding `Cc1cc(C)c(CBr)c(C)c1`, the growth with MOLT-4 leukemia is 96.3%; in the test on SR leukemia, 107%; in the test on RPMI-8226 leukemia it was 100%; in the test on OVCAR-8 ovarian, 99.4%; in the test on OVCAR-5 ovarian, 96.6%; in the test on OVCAR-4 ovarian, 127%. For the same compound, the growth in the test on SK-OV-3 ovarian was 104%; with IGROV1 ovarian, 99.2%; in the test on HS 578T breast, 106%; in the test with NCI/ADR-RES ovarian, 103%; in the test with T-47D breast, 101%; with BT-549 breast, 105%. For the same compound, the growth is 111% in the test with MDA-MB-435 melanoma; 103% in the test on SW-620 colon; 96.4% in the test on MCF7 breast; 110% in the test with HCT-116 colon; 114% in the test with HCC-2998 colon; 105% in the test with KM12 colon.
Turning to `O=C1NC(=O)C(=Cc2cn(CCCCCCn3c4ccccc4c(=O)c4ccccc43)c3ccccc23)C(=O)N1`, the growth is 63.2% with MOLT-4 leukemia; 93.5% in the test on SR leukemia; 76.2% in the test on RPMI-8226 leukemia; 91.8% with OVCAR-8 ovarian; 22.6% in the test on OVCAR-5 ovarian; 85.8% in the test with OVCAR-4 ovarian. The growth in the test on SK-OV-3 ovarian is 77.5%; in the test with IGROV1 ovarian it was 79.2%; in the test with HS 578T breast it was 103%; in the test on NCI/ADR-RES ovarian, 83.9%; in the test on T-47D breast, 60.6%; in the test with BT-549 breast it was 94.3%. The growth with MDA-MB-435 melanoma was 102%; in the test with SW-620 colon it was 93.8%; with MCF7 breast it was 71.6%; with HCT-116 colon, 70.2%; with HCC-2998 colon it was 96.8%; with KM12 colon, 95.8%.
Take `N#CCCNc1ccccc1`: the growth in the test with MOLT-4 leukemia is 79.3%; with SR leukemia it was 77.1%; in the test with RPMI-8226 leukemia, 95.2%; with OVCAR-8 ovarian, 114%; with OVCAR-5 ovarian, 104%; with OVCAR-4 ovarian, 105%. Besides, the growth in the test on SK-OV-3 ovarian is 121%; with IGROV1 ovarian it was 119%; in the test on OVCAR-3 ovarian, 106%; with NCI/ADR-RES ovarian, 108%; in the test on T-47D breast, 111%; with BT-549 breast, 108%. Further, the growth in the test with MDA-MB-435 melanoma is 98.9%; in the test on SW-620 colon, 103%; in the test with MCF7 breast it was 103%; in the test on HCT-116 colon it was 108%; with HCC-2998 colon it was 106%; with KM12 colon it was 113%.
For the compound `[Cl][Hg][n]1c(-c2ccco2)nc2ccccc21`, the growth in the test with MOLT-4 leukemia was 88.3%; in the test with SR leukemia, 64.2%; in the test on RPMI-8226 leukemia it was 92.7%; in the test with OVCAR-8 ovarian it was 106%; with OVCAR-5 ovarian, 117%; in the test with OVCAR-4 ovarian it was 100%. For the same compound, the growth was 119% in the test with SK-OV-3 ovarian; 90.5% in the test on IGROV1 ovarian; 93.9% with HS 578T breast; 98.6% in the test on NCI/ADR-RES ovarian; 94.6% in the test with T-47D breast; 99.2% in the test with BT-549 breast. In addition, the growth was 95.7% in the test on MDA-MB-435 melanoma; 80.9% with SW-620 colon; 74.9% in the test on MCF7 breast; 99.7% in the test on HCT-116 colon; 116% in the test with HCC-2998 colon; 97.8% with KM12 colon.
On to `O=C(c1ccccc1O)c1[nH]c(Cl)c(Cl)c1-n1c(C(=O)c2ccccc2O)cc(Cl)c1Cl`, for which the growth in the test with MOLT-4 leukemia was -1.12% (active); in the test with SR leukemia it was 8.12% (active); in the test on RPMI-8226 leukemia, -30.1% (active); in the test on OVCAR-8 ovarian, 8.28% (active); with OVCAR-5 ovarian, 18.5%; with OVCAR-4 ovarian it was 14.5%. The growth with SK-OV-3 ovarian was -5.75% (active); in the test on IGROV1 ovarian, 23%; in the test on HS 578T breast, -16.9% (active); in the test with NCI/ADR-RES ovarian it was -3.31% (active); in the test on T-47D breast, -10.1% (active); with BT-549 breast it was -5.5% (active). The growth with MDA-MB-435 melanoma is 3.49% (active); with SW-620 colon it was 7.86% (active); in the test on MCF7 breast it was 1.43% (active); in the test with HCT-116 colon, 0.716% (active); in the test on HCC-2998 colon, 15.3%; in the test with KM12 colon, -19.3% (active).
With `CCOc1ccc(/C=C/[N+](=O)[O-])cc1`, the growth with MOLT-4 leukemia is 118%; with SR leukemia it was 67.5%; in the test with RPMI-8226 leukemia, -36.4% (active); with OVCAR-8 ovarian, 101%; in the test on OVCAR-5 ovarian it was 89.8%; with OVCAR-4 ovarian, 87.9%. Further, the growth in the test on SK-OV-3 ovarian was 111%; with IGROV1 ovarian, 86.5%; with OVCAR-3 ovarian, 86.3%; in the test on NCI/ADR-RES ovarian, 100%; in the test with T-47D breast, 86%; in the test on BT-549 breast it was 80.8%. Also, the growth with MDA-MB-435 melanoma is 20.1%; in the test with SW-620 colon, 66.6%; with MCF7 breast it was 28.5%; with HCT-116 colon, -31.6% (active); with HCC-2998 colon, 23.7%; in the test on KM12 colon, 70.7%.
In the case of `COC(=O)CCc1c[nH]c2ccc(N(CCCl)CCCl)cc12`, the growth in the test with MOLT-4 leukemia is 23.1%; in the test on SR leukemia, 12.7%; in the test on RPMI-8226 leukemia it was 86.3%; in the test on OVCAR-8 ovarian, 56.1%; with OVCAR-5 ovarian it was 80.3%; in the test on OVCAR-4 ovarian it was 79.7%. Further, the growth in the test with SK-OV-3 ovarian is 66.4%; in the test with IGROV1 ovarian, 65.6%; in the test on OVCAR-3 ovarian it was 80.3%; in the test with NCI/ADR-RES ovarian, 52.7%; in the test on T-47D breast, 60.2%; with BT-549 breast, 57.4%. For the same compound, the growth was 74.1% in the test with MDA-MB-435 melanoma; 47.5% in the test with SW-620 colon; 30.9% in the test on MCF7 breast; 53.1% with HCT-116 colon; 84% in the test with HCC-2998 colon; 86.6% with KM12 colon.
